About 79,000 compounds went through this panel and 15% of them were active in at least one assay; those are over-represented in the sample as a whole. A number with no mark means an inactive call. The source made the active and inactive calls. No stated cut-off is given here; in the data, active means growth inhibition above about 70%; inactive means the rest.
Columns and labels:
[1] = NCI Yeast Anticancer Drug Screen. Data for the rad50 strain (AID 155);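 further: 0% = growth of vehicle-only cultures of the same strain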; conditions: S. cerevisiae rad50 strain growth inhibition; at 50.0 µM; active compounds read high
How it was run: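 DNA repair mutant yeast, compound exposure, growth read-out; inhibition is taken relative to vehicle.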

[2] = NCI Yeast Anticancer Drug Screen. Data for the mec2-1 strain (AID 157); conditions: S. cerevisiae mec2-1 strain, at 50.0 µM, active compounds read high
How it was run: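 Readout is yeast growth inhibition, normalised to vehicle-treated controls, in the mec2-1 strain exposed to compound.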

[3] = NCI Yeast Anticancer Drug Screen. Data for the sgs1 mgt1 strain (AID 161);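 further: 0% = growth of cultures given vehicle only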; conditions: S. cerevisiae sgs1 mgt1 strain, at 50.0 µM, active compounds read high
How it was run: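 Yeast cells carrying a defined DNA-repair defect were exposed to test compounds. Growth inhibition was measured relative to vehicle-treated controls.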

[4] = NCI Yeast Anticancer Drug Screen. Data for the cln2 rad14 strain (AID 165);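 further: 0% = growth equal to vehicle treated cultures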; conditions: S. cerevisiae cln2 rad14 strain, at 50.0 µM, active compounds read high
How it was run: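 Relative to vehicle controls, growth inhibition of compound-treated cln2 rad14 yeast was recorded.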

[5] = NCI Yeast Anticancer Drug Screen. Data for the bub3 strain (AID 167); conditions: S. cerevisiae bub3 mutant strain, at 50.0 µM, active compounds read high
How it was run: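 In this screen, a yeast mutant lacking normal mitotic checkpoint function is challenged with compound. Relative growth versus vehicle gives the inhibition value.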

[6] = NCI Yeast Anticancer Drug Screen. Data for the mlh1 rad18 strain (AID 175); conditions: S. cerevisiae mlh1 rad18 strain growth inhibition; at 50.0 µM; active compounds read high
How it was run: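 Test agents were incubated with a yeast strain of defined genotype (DNA damage repair defect). Inhibition of growth was derived by comparison with vehicle-exposed cultures.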

| Structure (SMILES) | growth inhibition [1] | growth inhibition [2] | growth inhibition [3] | growth inhibition [4] | growth inhibition [5] | growth inhibition [6] |
| --- | --- | --- | --- | --- | --- | --- |
| CN(C)CCOC(=O)C(C)(C)Sc1ccc(Cl)cc1 | 11.1% | 23.3% | 26.4% | -5.35% | 0.4% | 25.5% |
| Cn1c(=O)[nH]c(=O)c2[nH]c(=O)c(=O)n(C)c21 | -3.15% | 23.3% | 1.55% | -1.9% | -9.5% | -13.1% |
| O=C(OCc1ccc([N+](=O)[O-])cc1)N1c2ccccc2[C@@]23O[C@]24CCC[C@H]3C#C/C=C\C#C[C@H]14 | 22.1% | 25.2% | 2.45% | -13.6% | 9.85% | -32.6% |
| CCN(CC)CCC(C)C(Cc1cccs1)OC(C)=O (stereo not drawn) | 4.1% | -3.9% | -2.95% | -39% | 35.2% | 5.6% |
| CCCc1cc2c(cc1CSc1ccccc1C(=O)O)OCO2 | -13.6% | -8.75% | -1.9% | -84.7% | -7.6% | -12.4% |
| COC(=O)c1ccccc1C(=O)c1ccccc1 | -2.5% | 9.2% | 3.8% | -4.75% | -5.95% | 8.4% |
| CC(=O)CC(=O)Nc1ccc(Cc2ccc(Br)cc2)cc1 | 23.7% | -5.55% | 9.55% | 18.5% | 4.15% | 18.9% |
| CN1CCN(C)c2nc3ccccc3nc21 | 0.2% | 3% | 1.8% | -12.1% | -6.85% | -7.05% |
| CCOc1ncc(C(O)c2ccco2)c(OCC)n1 (stereo not drawn) | -0.85% | 5.85% | 5.7% | -47.8% | 3.15% | -8% |
| NCCCN(CCCCN(CCCN)C(=O)OCc1ccccc1)C(=O)OCc1ccccc1 | 6.85% | -13.1% | -18.9% | 8.55% | 1.2% | -55.9% |
| CCOC(=O)CCCCCC#N | 1.35% | -18.4% | -6.1% | -1.75% | -9.5% | -0.15% |
| CCNC(=O)NS(=O)(=O)c1ccc(Sc2ccc(C)cc2)nc1 | -11.2% | -7.3% | -1.1% | -20.5% | 7.2% | 0.7% |
| CCOC(=O)Oc1cc2c(ccn2C)c2c1c1ccccc1n2C(=O)OCC | 2.25% | -1.8% | -26.6% | 8.9% | 13.6% | 0.4% |
| COc1ccc(CNC(=O)C2C(=O)C(=O)N(Cc3ccc(OC)c(OC)c3)C2=O)cc1OC (stereo not drawn) | 20.8% | -5.45% | -0.9% | 17.1% | -1.25% | 14.7% |
| Cc1ccc(NC(=O)OCCN(C)C)cc1Cl | -6.75% | -25.8% | 16.4% | 11.1% | 8.2% | -4.6% |
| Cc1ccc(S(=O)(=O)c2ccc(C)cc2C(=O)O)cc1 | -8.6% | -19.3% | -1.4% | -9.8% | -30.2% | -22.4% |
| CN(C)CCC(CCN(C)C)=NOC(=O)c1ccccc1 | -5.45% | -20.2% | 10.1% | 8.55% | 21.4% | 15.6% |
| CSC(=N)N1N=C2c3ccccc3CC[C@@H]2[C@@H]1c1ccccc1 | -0.1% | -7.3% | -18.9% | 38% | -10.8% | -18.4% |
| O=c1[nH]c(=O)n(C2OC(COP(=O)(O)OP(=O)(O)O)C(O)C2O)cc1F (stereo not drawn) | 1.4% | -2.7% | -11.4% | -31.3% | 0.75% | -7% |

| Structure (SMILES) | growth inhibition [1] | growth inhibition [2] | growth inhibition [3] | growth inhibition [4] | growth inhibition [5] | growth inhibition [6] |
| --- | --- | --- | --- | --- | --- | --- |
| CCOC(=O)NCCNC(=O)OCC | 8.8% | 0.3% | 1.45% | 6.65% | -11.7% | 3.6% |
| CCc1[nH]nc(-c2n[nH]c(CC)c2C)c1C | -66.8% | -24.9% | -20.1% | -26.4% | -13.7% | -9.3% |
| Cc1[nH]c(-c2ccccc2)c2nc(N(C)C)oc(=O)c12 | -11.4% | 29.3% | 17.4% | 10.5% | 34.1% | -5.25% |
| CC12CCCC=C1C(C)(C)C(O)CC2 (stereo not drawn) | 3.45% | 1.7% | 2.95% | 7.3% | -26.8% | 0.8% |
| CC(C)(C)C(=O)N/N=C\c1ccc([N+](=O)[O-])s1 | 13.1% | -7.3% | 20.4% | 38.7% | 13.1% | 40.5% |
| N#Cc1ccc(OCc2nc(N)nc(N)c2-c2ccc(Cl)cc2)cc1 | -4.4% | 5.35% | -16.4% | -10% | 20.8% | 14.8% |
| O=C(NC(CCS(=O)(=O)n1ccnc1)C(=O)OCc1ccccc1)OCc1ccccc1 (stereo not drawn) | 12.7% | -4.95% | -18.2% | 11.2% | -4.7% | 1.6% |
| CC(=O)NC1C(O)C(O)C(CO)OC1n1ncc(=O)[nH]c1=O (stereo not drawn) | 13.1% | 22.8% | -14.2% | -18.9% | -20.4% | -37.9% |
| NC(Cc1ccc(O)c(O)c1)C(=O)OCc1ccccc1 (stereo not drawn) | 67.6% | 60.7% | 68.8% | 58.4% | 38.5% | 65.8% |
| C=C(C(C)C)C1CC1 | 0.25% | -18.2% | -4.25% | 3.5% | -2.6% | -11.8% |
| O=C1c2ccccc2C(=O)N1C1Nc2ccccc2N1 | 20% | 10.6% | 9.3% | -0.1% | 16.7% | 14.8% |
| Cc1ccc(NCCN(C)C)c2c(=O)c3cccc(O)c3sc12 | 73.5% (active) | 35.1% | 18.2% | 26.8% | 40.4% | 65% |
| NC(N)=NCc1ccc2c(c1)OCO2 | -28.4% | -2.95% | -1% | 10.1% | -10.9% | -34.1% |
| C=Cc1c2[n-]c(c1C)/C=c1\[n-]/c(c(C)c1C=C)=C\c1[n-]c(c(CCC(=O)O)c1C)/C=c1\[n-]/c(c(C)c1CCC(=O)O)=C\2.[Co] | 14.8% | 54.9% | 53.6% | -2.05% | 19.2% | 59.9% |
| O=C(Nc1ccc(Cl)cc1)C(=O)C1=C(O)c2ccccc2OC1 | 16.9% | -5.95% | -12.3% | 11.4% | -4.95% | 9.15% |
| O=C(COc1ccccc1)Nc1cccc2ccccc12 | 4.5% | 24.5% | 6.6% | -3.7% | 10.4% | 29.2% |
| CCCCCCC1OCC(CC)(CC)CO1 | 11.8% | -12.4% | -18.9% | -26.5% | -15.6% | 26.4% |
| O=C(O)c1cc(CC2Cc3cc4c(cc3C2=O)CCC4)cc2c1CCC2 (stereo not drawn) | -27.4% | -30.1% | -21.6% | 6.05% | -18.8% | -21.8% |
| C=CCOC(=O)Nc1ccc(S(=O)(=O)N2CCCCC2)cc1 | 9% | 6.1% | 2.95% | -17.4% | 17.6% | -5.15% |

From PubChem BioAssay (NCI)
